Screening results: PubChem BioAssay, National Center for Advancing Translational Sciences (NCATS)
Hits are enriched below; roughly 6.5% of the tested compounds scored in any of these assays.
Giardia killer – Giardia lamblia killing. activity change, % at 7.66 µM, hits read low. Giardia lamblia trophozoite viability. AID 540267. 340,000 tested, 0.15% active; in the data active = activity change below about -80%; inconclusive = between about -30% and that limit;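 note: parasites exposed to compound for two days anaerobically before the ATP read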
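Giardia lamblia trophozoites (100 cells/well) were incubated with compounds for 48 h at 37 deg C under anaerobic conditions. Viability was read as ATP content by one-step luminescence after 15-30 min at room temperature.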
HepG2 tox – HepG2 cytotoxicity, counter-screen for TGF-b inhibitors | HepG2 CAGA-GFP viability, ATP luminescence, 18 h | Potency, µM (highest dose often 46.1 µM), most hits filed as cytotoxic | 410,000 tested, 0.76% active | AID 588856
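HepG2 CAGA-GFP cells (1000/well, DMEM with 1% FBS) received compound, then TGF-beta at 500 pg/mL final, and were incubated 18 hours at 37 degrees C. Viability was read by CellTiter-Glo luminescence. Media-only wells were set as complete cell-killing and DMSO as no toxicity.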
TGFb SMAD3 inh – inhibitors of TGF-b signaling. HepG2 CAGA-GFP TGF-b/SMAD3 reporter, GFP fluorescence, 18 h; TGF-beta stimulated, 500 pg/mL final. Potency, µM (doses to about 46.1 µM), actives largely listed as inhibitors. 410,000 tested, 1.2% active. AID 588855; note: nearly all actives have a fitted effect of over 65% in size
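Cell-based qHTS in HEPG2 carrying a CAGA-GFP Smad reporter; compounds added before 500 pg/mL final TGF-beta, 18 h incubation at 37 degrees C, GFP fluorescence quantified per cell by imaging cytometry.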
HT1080NT lethal – kills 2HG-producing HT-1080-NT fibrosarcoma cells. HT-1080-NT fibrosarcoma viability, CellTiter-Glo ATP luminescence, 48 h. Potency, µM (doses to about 46.1 µM), actives largely listed as cytotoxic. 360,000 tested, 1.6% active. AID 686970;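 note: NT is the 2HG producing partner of a matched IDH1 knockdown line; nearly all actives have a fitted effect of over 55% in size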
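Fibrosarcoma NT cells, 750 per well in 5% FBS RPMI, were exposed to compound for 48 hours. Viability: CellTiter-Glo luminescence.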
IL1B secr inh – inhibitors of inflammasome signaling (IL-1 beta secretion) | activity change, % at 57.5 µM | THP-1 LPS/ATP IL-1B secretion, AlphaLISA, 16 h; stronger effect = lower value | 360,000 tested, 4.7% active; in the data active = activity change below about -50%; inconclusive = mostly about -30% to -49%
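THP-1 cells pretreated 1 hr with compounds (up to 57.5 uM final), then stimulated with LPS (250 ng/mL final) plus ATP (1.25 mM final); secreted IL-1B measured by AlphaLISA after 16 hr, decreased signal indicating inhibition.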
HT1080 IDH1KD tx – kills HT-1080 cells with IDH1 knockdown; HT-1080 IDH1 knockdown viability, ATP luminescence, 48 h; Potency, µM (series often up to 46.1 µM), hits mostly cytotoxic; 360,000 tested, 2% active; AID 686971
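Luminescent ATP read-out (CellTiter-Glo, 10 min at room temperature) after 48 h compound exposure at 37 °C gave viability of IDH1-knockdown HT-1080 cells. Activity was normalised to DMSO and cell-free wells, then fitted as concentration-response curves.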
Numbers stand for hits; . = inactive; ? = inconclusive; / = no result shown; [ ] = another dose, or the depositor's remark. Unless noted, calls come from the whole dose curve; as a rule, active = well fitted curve in the direction sought with a large enough effect; inconclusive = small, poorly fitted or top-dose-only effect, or another doubt; inactive = no such curve, though single readings can be large; an effect the other way counts as inactive or inconclusive.

SMILES | Giardia killer | HepG2 tox | TGFb SMAD3 inh | HT1080NT lethal | IL1B secr inh | HT1080 IDH1KD tx
Cc1nc(C(F)(F)F)c(C(=O)N/N=C(\N)c2ccccn2)s1 | . | . | . | ? | . | 16.4µM
O=C(c1ccccc1)c1ccc(OCCCN2CCCCC2)cc1 | . | . | . | . | -59 | .
O=S(=O)(c1ccc(Cl)cc1)N1CCCc2ccccc21 | . | . | . | . | . | .
Cc1cccc(Sc2ccc([N+](=O)[O-])cc2[N+](=O)[O-])n1 | . | . | . | ? | -171 | 18µM
O=C(Nc1ncccc1O)c1ccc(NS(=O)(=O)c2ccc3[nH]c(=O)[nH]c3c2)cc1 | . | . | . | ? | . | ?
COc1ccc(Cl)c2sc(N(CCN(C)C)C(=O)CCS(=O)(=O)c3ccc(C)cc3)nc12 | ? | . | ? | ? | . | .
CC(=O)c1cn(CCOc2cc(C)ccc2C)c2ccccc12 | . | . | . | ? | . | 9.2µM
Cc1ccc(C(C)C)c(OCc2ccc(C(=O)N/N=C/c3cccc(O)c3O)cc2)c1 | . | . | ? | 9.2µM | . | ?
COc1ccc(-c2c(C)nn3c(Cl)c(C)c(C)nc23)cc1 | ? | . | . | . | . | .
COc1ccc(CN(C)CC2CCCN(CCc3ccccc3C)C2)cc1O (stereo unspecified) | . | . | . | ? | -52.4 | ?
CN(Cc1cnn(C)c1)C(=O)C1CCCCC1C(=O)O (stereo unspecified) | . | . | . | . | . | .
O=C(CCc1ccccc1)NNC(=O)Nc1ccc(Cl)cc1 | . | . | . | . | . | .
C=CCc1cccc(/C=N/NC(=O)CCC(=O)Nc2ccc(F)cc2)c1O | . | . | ? | ? | . | 23µM
Cn1nc(-c2ccncc2)nc2c(=O)n(C)c(=O)nc1-2 | -88 | . | 1.3µM | / | / | /
CCOC(=O)/C=C/C(=O)Nc1ccccc1C(=O)NC1CCCCC1 | . | . | . | . | -51 | ?
Cc1sc(NC(=O)c2cccs2)c(C(N)=O)c1C | . | . | . | . | -59 | .
O=c1c(OC2OC(CO)C(O)C(O)C2OC2OC(CO)C(O)C(O)C2OC2OC(CO)C(O)C(O)C2O)c(-c2ccc(O)c(O)c2)oc2cc(O)cc(O)c12 (stereo unspecified) | . | . | . | . | . | .
COc1ccc(C(=O)CSc2nn3c(=O)c(C(C)(C)C)nnc3s2)cc1 | . | . | . | . | -58 | ?
Cn1c(=O)c2c(SCC(=O)Nc3cccc(F)c3)nc(-c3ccco3)nc2n(C)c1=O | . | . | . | . | . | .
CCCC1C(=O)Nc2ccccc2N1C(=O)c1ccc(C(C)(C)C)cc1 (stereo unspecified) | . | . | ? | 9.2µM | -82.1 | ?
CC(C)C[C@H]1CNC(=S)N1C[C@H]1CCCN1C[C@H](Cc1ccccc1)N1C[C@H](CC(C)C)N(CCc2ccccc2)C1=S | / | . | ? | . | . | .
CCCOCc1cc(CN2CCN(c3ccccc3OC)CC2)c(O)c2ncccc12 | / | 11.2µM | 2µM | / | / | /
COc1ccc(NC(=S)N(CCC(C)C)C2CCN(C(C)C)CC2)cc1 | . | . | . | . | ? | .
NC(Cc1ccc(Cl)cc1)c1csc(NC(=O)Nc2ccccc2)n1 (stereo unspecified) | / | 15.8µM | 15.8µM | 23.1µM | . | 18.4µM
CC(=O)Nc1ccc(Nc2ncnc3c2cnn3-c2ccccc2)cc1 | . | . | . | . | . | .
SMILES | Giardia killer | HepG2 tox | TGFb SMAD3 inh | HT1080NT lethal | IL1B secr inh | HT1080 IDH1KD tx
CC(C)(C)C(=O)Nc1ccc(/C=C/C(=O)c2ccco2)cc1 | ? | . | ? | ? | -102 | 23µM
CCOc1ccc2nc(N(Cc3cccnc3)C(=O)c3cccs3)sc2c1 | / | . | . | / | / | /
COc1ccc(CN(C)C(=O)COC(=O)c2cnc(Cl)c(Cl)c2)cc1 | . | . | . | . | -99 | .
Cn1c(=O)[nH]c(=O)c2c1nc(Br)n2Cc1ccccc1F | . | . | . | . | . | .
Cc1ccc(N(CC(=O)NC2CCCCC2C)S(=O)(=O)c2c(C)noc2C)cc1 (stereo unspecified) | . | . | . | . | . | .
CCCCn1c(N)c(N(CC)C(=O)c2ccc(-c3ccc(Cl)cc3)o2)c(=O)[nH]c1=O | ? | . | . | . | . | .
CCN(CC)c1ccc(/C=C/c2cc(Cl)nc3ccccc23)cc1 | / | . | . | / | / | /
COC(=O)c1sccc1NC(=O)CCC1CCCCC1 | . | . | . | . | . | .
Cc1ccc(-c2nnc(N3CCN(C(=O)COc4ccccc4)CC3)c3ccccc23)cc1 | . | . | ? | ? | -79 | ?
CCN(CC)CCCNC(=O)c1cc2c(-c3ccc(Cl)cc3)nn(C)c2s1 | . | . | ? | 21µM | -81 | 23µM
CN(C(=O)CN1C(=O)NC(C)(c2cccc(Br)c2)C1=O)C1CCCCC1 (stereo unspecified) | . | . | ? | . | -89 | .
COc1ccc(C2CC(c3cccs3)=NN2C(=S)Nc2ccccc2)cc1OC (stereo unspecified) | . | . | . | . | . | .
CC1CC2C3CCC4=CC(=O)C=CC4(C)[C@@]3(Cl)C(O)CC2(C)C1(O)C(=O)CO (stereo partly specified) | . | . | . | ? | . | .
CC(C)Oc1cccc(NC(=O)C2CCN(S(=O)(=O)Cc3ccccc3)CC2)c1 | / | . | . | / | / | /
O=C(CCC(=O)N1CCOc2ccc(Cl)cc21)N1CCN(c2ccccn2)CC1 | . | . | . | . | . | .
N#Cc1c(Cl)nsc1NN | . | . | . | ? | -64 | ?
CC(C)Oc1ccc(-c2nc(NCC3CCCO3)c3ccccc3n2)cc1 (stereo unspecified) | . | . | ? | . | -79 | ?
COC(=O)c1c(NC(=O)COc2ccc(OC)cc2)sc2c1CCC(C)C2 (stereo unspecified) | / | . | 13µM | / | / | /
Cc1nnnn1/C(=C\c1ccccc1)C(=O)OCC(=O)Nc1cccc(S(=O)(=O)N(C)C)c1 | . | . | ? | ? | . | ?
CCCn1c(SCC(=O)Nc2ccccc2N2CCCCC2)nc2c1c(=O)n(C)c(=O)n2C | . | . | ? | 16µM | . | .
O=C(Nc1nc2n(n1)C(c1ccc(Cl)cc1)CC(c1ccc(Cl)cc1)N2)c1ccco1 (stereo unspecified) | . | . | ? | 23.1µM | ? | 23.1µM
CC(C)CCn1c(N2CCC(C(N)=O)CC2)nc2c1c(=O)[nH]c(=O)n2C | . | . | . | . | . | .
C=CCn1cnc2c(nnn2-c2ccc(OC)c(OC)c2)c1=O | . | . | . | ? | . | .
